# Assay results taken from PubChem BioAssay (NCATS).
# Where “and” joins values, the source holds several entries; their conditions need not be identical. Equal values may be shown once. Records with an inconclusive call do not appear. A call without a number means that no potency is given here. A number with no mark means an inactive call. Calls of active or inactive are those of the source. The call rests on the fitted dose curve; in most records, active means well fitted curve in the direction sought with a large enough effect; inconclusive means small, poorly fitted or top-dose-only effect, or another doubt; inactive means no such curve, though single readings can be large; an effect the other way counts as inactive or inconclusive.
# Tests used:
# [1] = Quantitative highthroughput screen to assess conditional lethalithy of NOMO1 cells grown in RPMI1640 with untreated serum (RPMI+s) (AID 1963876); further: nearly all actives have a fitted effect of over 35% in size; further: potency means the concentration at half of the fitted maximal effect
# Outline: (§1)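 Each medium arm—HPLM with 10% dialyzed FBS, or RPMI1640 with 5 mM glucose and 10% untreated or dialyzed FBS—was screened against an 11-point, 3-fold compound titration for 48 h at 37 °C, with CellTiter-Glo luminescence as endpoint.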
# [2] = Quantitative highthroughput screen to assess conditional lethalithy of NOMO1 cells grown in RPMI1640 with dialyzed fetal bovine serum (RPMI+ds) (AID 1963877); further: nearly all actives have a fitted effect of over 30% in size; further: potency means the concentration at half of the fitted maximal effect; on viability: series mostly up to about 46 µM
# Outline: as §1
# [3] = Quantitative highthroughput screen to assess conditional lethalithy of NOMO1 cells grown in Human Plasma-Like Medium with dialyzed fetal bovine serum (HPLM+ds) (AID 1963878); further: nearly all actives have a fitted effect of over 35% in size; further: potency means the concentration at half of the fitted maximal effect
# Outline: as §1
# [4] = Quantitative highthroughput screen to assess conditional lethalithy of P12 Ichikawa cells grown in Human Plasma-Like Medium with dialyzed fetal bovine serum (HPLM+ds) (AID 1963879); conditions: Potency: viability; further: nearly all actives have a fitted effect of over 35% in size; further: potency means the concentration at half of the fitted maximal effect; on viability: series mostly up to about 46 µM
# Outline: as §1
# [5] = Quantitative highthroughput screen to assess conditional lethalithy of P12 Ichikawa cells grown in RPMI1640 with dialyzed fetal bovine serum (RPMI+ds) (AID 1963880); conditions: Potency: P12-Ichikawa viability; further: nearly all actives have a fitted effect of over 35% in size; further: potency means the concentration at half of the fitted maximal effect
# Outline: as §1
# [6] = Quantitative highthroughput screen to assess conditional lethalithy of P12 Ichikawa cells grown in RPMI1640 with untreated serum (RPMI+s) (AID 1963881); conditions: Potency: viability; further: nearly all actives have a fitted effect of over 35% in size; further: potency means the concentration at half of the fitted maximal effect; on viability: series mostly up to about 46 µM
# Outline: as §1
# [7] = Quantitative highthroughput screen to assess conditional lethalithy of SEM cells grown in Human Plasma-Like Medium with dialyzed fetal bovine serum (HPLM+ds) (AID 1963882); further: nearly all actives have a fitted effect of over 35% in size; further: potency means the concentration at half of the fitted maximal effect; on viability: series mostly up to about 46 µM
# Outline: as §1
# [8] = Quantitative highthroughput screen to assess conditional lethalithy of SEM cells grown in RPMI1640 with unreated serum (RPMI+s) (AID 1963883); further: nearly all actives have a fitted effect of over 35% in size; further: potency means the concentration at half of the fitted maximal effect
# Outline: as §1
# [9] = Quantitative highthroughput screen to assess conditional lethalithy of SEM cells grown in RPMI1640 with dialyzed fetal bovine serum (RPMI+ds) (AID 1963884); further: nearly all actives have a fitted effect of over 35% in size; further: potency means the concentration at half of the fitted maximal effect; on viability: series mostly up to about 46 µM
# Outline: as §1
# [10] = Cellular viability qHTS for adrenocortical cancer (ACC) cell line SW-13 (AID 1963989); conditions: SW-13 ACC cells viability, CellTiter-Glo, 48 h; activity (max response): hits give low values;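 further: cells grown in serum-free medium with ITS supplement; nearly all actives have a fitted effect of over 65% in size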
# Outline: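 Compound titrations (up to 46 uM final, in DMSO) were applied to SW-13 cells for 48 h at 37C/5% CO2. Reading used CellTiter-Glo after 20 min at room temperature; fitted curves yielded IC50 and efficacy.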
# [11] = Cellular viability qHTS for adrenocortical cancer (ACC) cell line NCI-H295R (AID 1963990); further: nearly all actives have a fitted effect of over 60% in size
# Outline: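 Readout: CellTiter-Glo luminescence, 20 min RT. Exposure: 48 h, 37C/5% CO2. Cells: NCI-H295R, ITS-DMEM serum-free. Range: up to 46 uM. Analysis: 4PL fit, IC50 plus efficacy.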
SMILES,Potency [1],Potency [2],Potency [3],Potency [4],Potency [5],Potency [6],Potency [7],Potency [8],Potency [9],activity (max response) [10],Potency [11]
NC(=O)c1ccc(I)c([N+](=O)[O-])c1,inactive,inactive,inactive,inactive,inactive,inactive,inactive,inactive,inactive,11.3%,inactive
C[C@H](NC(=O)Cc1cc(F)cc(F)c1)C(=O)N[C@@H]1C(=O)N(C)c2ccccc2-c2ccccc21,11.8 µM (active),14.8 µM (active),4.69 µM (active),2.64 µM (active),7.43 µM (active),7.43 µM (active),4.18 µM (active),1.18 µM (active),3.32 µM (active),-7.45%,–
O=C(O)c1cccc(-c2noc(-c3ccccc3F)n2)c1,inactive,inactive,inactive,inactive,inactive,inactive,inactive,inactive,inactive,–,inactive
O=C(NCCCCN1CCOCC1)c1cc2ccccc2o1,inactive,inactive,inactive,inactive,inactive,inactive,inactive,inactive,inactive,10.7%,inactive
NC(=O)c1ccc(-c2nc(-c3ccc4c(c3)OCCO4)c(-c3ccccn3)[nH]2)cc1,inactive,inactive,inactive,inactive,inactive,inactive,inactive,inactive,inactive,-9.07%,–
CC(C)C1CCC(C(=O)N[C@H](Cc2ccccc2)C(=O)O)CC1 (stereo partly drawn),inactive,inactive,inactive,inactive,inactive,inactive,inactive,inactive,inactive,3.47% and 2.35%,inactive
